Laboratory results published in PubChem BioAssay AID651789 (National Center for Advancing Translational Sciences (NCATS), 2012).
Results filed as inconclusive are left out. A call without a number means that no potency is given here. The source made the active and inactive calls. The call rests on the fitted dose curve; in most records, active means well fitted inhibition curve with a large enough effect; inconclusive means small, poorly fitted or top-dose-only effect; inactive means no such curve, though single readings can be large or run the other way.

Assay: Acumen qHTS Assay for Inhibitors of the mTORC1 Signaling Pathway in WT MEF Cells: Hit Validation; further: nearly all actives have a fitted effect of over 60% in size
Conditions: Acumen imaging; series mostly up to 37.3 µM
How it was run: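 Read-out is immunofluorescent phospho-rpS6 (Ser235/236) normalised to PI-stained cell number, reported as % active cells using a 7.5 nM rapamycin threshold. Cells: WT or Tsc2-/-, p53-/- MEFs, compound-exposed 24 h at 37C; PI count also tracks viability.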
Potency means the concentration at half of the fitted maximal effect.

Q: Which Potency does the source give for `NC(=O)c1ccccc1NC(=O)c1ccc(-c2ccc(Br)cc2)o1` here?
A: Its Potency is “inactive”.

Q: With `CCOc1ccc(-n2c(C)nc3c(cnn3-c3ccc(C)cc3)c2=O)cc1` as the compound, how does the Potency read?
A: The Potency was “inactive”.

Q: Which Potency does the source give for `CCc1nn(CC(=O)NCc2ccccc2Cl)c(=O)c2cccn12` here?
A: The Potency was “inactive”.

Q: For `CCCCCn1c(=N)n(CC(O)COc2cccc(C)c2)c2ccccc21` (stereo not given), which Potency is on record?
A: The Potency was 4.14 µM (active).

Q: With `CCOC(=O)c1ccc(N2C(=O)c3n[nH]c(-c4ccco4)c3C2c2ccc(OCC)cc2)cc1` (stereo not given) as the compound, how does the Potency read?
A: Its Potency is “inactive”.

Q: With `Cc1ccc2nc(/C(C#N)=C/c3ccc(-c4ccc(F)cc4F)o3)[nH]c2c1` as the compound, how does the Potency read?
A: Its Potency is 4.14 µM (active).

Q: With `O=C(CC(NCc1cccnc1)C(=O)O)Nc1ccc(O)cc1` (stereo not given) as the compound, how does the Potency read?
A: Its Potency is “inactive”.

Q: For `COc1cc(OC)c(NC(=O)Nc2ccc3c(c2)N(C)C(=O)c2ccccc2S3)cc1Cl`, which Potency is on record?
A: Its Potency is 5.21 µM (active).

Q: With `CCc1ccc2ncc(S(=O)(=O)c3ccc(Cl)cc3)c(N3CCN(CC)CC3)c2c1` as the compound, how does the Potency read?
A: Its Potency is “inactive”.

Q: Which Potency does the source give for `CC(C)CCNc1nc(Nc2ccccc2)c2cnn(C)c2n1` here?
A: Its Potency is “inactive”.

Q: For `CCOC(=O)c1c(NC(=O)c2cc(CC)on2)sc(C(C)=O)c1C`, which Potency is on record?
A: Its Potency is “inactive”.

Q: Which Potency does the source give for `O=C(NCC(c1cccs1)S(=O)(=O)c1cccs1)c1ccccc1` (stereo not given) here?
A: Its Potency is “inactive”.

Q: With `Cc1c(C(=O)Nc2ccc(F)cc2F)nnn1-c1ccccc1Br` as the compound, how does the Potency read?
A: Its Potency is “inactive”.

Q: With `Cc1cccc(OCc2ccc(-c3nc(C#N)c(NCCN(C)C)o3)o2)c1` as the compound, how does the Potency read?
A: Its Potency is “inactive”.

Q: For `CCOc1ccccc1NC(=O)Cn1c(=O)n(CCC(=O)NCc2ccc3c(c2)OCO3)c(=O)c2ccccc21`, which Potency is on record?
A: The Potency was “inactive”.

Q: With `CCOc1ccc(C(=O)NCCc2sc(-c3ccc(C)cc3)nc2C)cc1` as the compound, how does the Potency read?
A: The Potency was “inactive”.

Q: With `O=C(Nc1ccccc1)N(Cc1cccc(Cl)c1)c1ccccn1` as the compound, how does the Potency read?
A: Its Potency is “inactive”.

Q: For `Cc1ccc(-c2cc(C(=O)N3CCN(c4ccccc4)CC3)c3ccccc3n2)cc1C`, which Potency is on record?
A: The Potency was “inactive”.

Q: With `COc1cc(NC(=O)Cn2nc(C(F)(F)F)c3c2CCCC3)c(OC)cc1Cl` as the compound, how does the Potency read?
A: The Potency was “inactive”.

Q: Which Potency does the source give for `CC/C(=C(\c1ccccc1)c1ccc(OCCN(C)C)cc1)c1ccccc1` here?
A: The Potency was “inactive”.

Q: Which Potency does the source give for `Cc1cccc(NC(=O)c2c(NC(=O)C(F)(F)F)sc3c2CCCCC3)c1` here?
A: The Potency was “inactive”.

Q: Which Potency does the source give for `Cc1nc2ccc(S(=O)(=O)CCC(=O)Nc3ccc(Cl)cc3)cc2s1` here?
A: The Potency was “inactive”.

Q: Which Potency does the source give for `CCOC(=O)Cc1ccc(NC(=O)n2ncc3cc(Cl)ccc32)cc1` here?
A: Its Potency is “inactive”.

Q: Which Potency does the source give for `CCN(Cc1nc(-c2ccc(OC)cc2)oc1C)S(=O)(=O)c1ccc(Cl)cc1` here?
A: The Potency was “inactive”.

Q: For `O=C(CCCn1c(=O)c2ccccc2n(Cc2cccc(Cl)c2)c1=O)NCCc1ccc(Cl)cc1`, which Potency is on record?
A: Its Potency is “inactive”.

Q: For `CCCCOc1ccc(Cn2c(=O)sc3ccccc32)cc1`, which Potency is on record?
A: The Potency was “inactive”.

Q: For `CCN(c1ccccc1)S(=O)(=O)c1ccc(NC(=O)c2nc(S(C)(=O)=O)ncc2Cl)cc1`, which Potency is on record?
A: Its Potency is 1.04 µM (active).

Q: Which Potency does the source give for `COc1ccc(NC(=O)CSc2nc3ccccc3nc2N2CCC(C)CC2)cc1` here?
A: The Potency was “inactive”.

Q: For `CCc1ccccc1NC(=O)CSc1nc2c(oc3ccccc32)c(=O)n1-c1ccccc1F`, which Potency is on record?
A: Its Potency is “inactive”.

Q: For `COc1cccc(-n2c(-c3ccco3)nc3c(cnn3-c3ccc(C)cc3)c2=O)c1`, which Potency is on record?
A: Its Potency is “inactive”.

Q: With `CCCCS(=O)(=O)c1oc(-c2ccc(F)cc2)nc1S(=O)(=O)c1ccccc1` as the compound, how does the Potency read?
A: The Potency was 0.656 µM (active).

Q: With `COc1ccc(S(=O)(=O)N(CCc2ccccc2)CC(=O)Nc2cccc(OC)c2)cc1` as the compound, how does the Potency read?
A: The Potency was “inactive”.

Q: Which Potency does the source give for `COc1cc(CNc2ccc3c(c2)ncn3C(C)C)cc(OC)c1OC` here?
A: Its Potency is “inactive”.

Q: For `Cc1cc(C)c(/C=C2\C(=O)Nc3ccccc32)[nH]1`, which Potency is on record?
A: The Potency was “inactive”.

Q: For `COc1ccc2cc(CNc3ccccc3)c(=O)n(CC(=O)Nc3ccc(C)cc3C)c2c1`, which Potency is on record?
A: The Potency was “inactive”.

Q: For `COc1ccc(OCC(=O)Nc2ccc3nn(-c4ccc(OC)cc4)nc3c2)cc1`, which Potency is on record?
A: The Potency was “inactive”.

Q: With `CC(C)(C)C1CCc2c(sc(NC(=O)C3c4ccccc4Oc4ccccc43)c2C(N)=O)C1` (stereo not given) as the compound, how does the Potency read?
A: Its Potency is “inactive”.

Q: With `Cc1ccc(S(=O)(=O)c2nc(-c3ccco3)oc2SC(C)c2ccccc2)cc1` (stereo not given) as the compound, how does the Potency read?
A: Its Potency is “inactive”.

Q: Which Potency does the source give for `O=C(CCCn1ccc2cc(S(=O)(=O)N3CCCC3)ccc21)NCc1ccc(Cl)cc1` here?
A: The Potency was “inactive”.

Q: For `CCN(CC)CCNC(=O)c1ccc(Cn2c(=O)c3cccn3c3cccnc32)cc1`, which Potency is on record?
A: Its Potency is “inactive”.
